A short description of experiment [1]: HepG2 liver cancer cell viability effects, profiling panel, resazurin fluorescence, 24 h, PK04 Diversity Set (AID 1172). Further: test concentration not given here. Particulars: higher = more signal.
A short description of experiment [2]: basal S. cerevisiae growth modulation, no modifier, primary screen, OD600, strain BY4716, 24 h, basal condition (AID 1173). The following applies: OD600, 24 h, higher = more signal, called active from +8 up or from −8 down.
The nature of experiment [3]: MM1S myeloma cell viability, profiling panel, resazurin fluorescence, basal, 24 h, PK04 Diversity Set (AID 1174).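 Further: MM1S multiple myeloma cell line; test concentration not given here.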 The following applies: higher = more signal, called active from +8 up or from −8 down. (Alamar Blue is a resazurin reagent that responds to reducing activity.)
Experiment [4] has as its target Dihydroorotate dehydrogenase (quinone), mitochondrial (Plasmodium falciparum (isolate 3D7)) (UniProt Q08210). The experiment is described as follows: PfDHODH enzyme inhibitors, primary screen, biochemical, C-terminal His tag, absorbance 600 nm (AID 1175).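 Further: recombinant parasite enzyme with a five histidine tag at its C terminus; test concentration not given here.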 Particulars: DCIP absorbance 600 nm, higher = more signal, called active from +8 up or from −8 down.
Experiment [5] is described as follows: P. aeruginosa biofilm formation inhibitors, primary screen, strain PAO1, LB-PBS medium, absorbance 600 nm (AID 1176). Further: test concentration not given here. Particulars: P. aeruginosa PAO1 growth/biofilm, A600, 12 h; higher = more signal.
Experiment [6] in a line: S. cerevisiae RM11-1a growth modifiers, primary screen, strain RM11-1a, OD600, basal, 24 h (AID 1177).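 Further: cultures grown under basal conditions with no added stressor; test concentration not given here.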 The following applies: OD600, 24 h, higher = more signal, called active from +8 up or from −8 down.
The nature of experiment [7]: E. coli acrAB mutant growth effects, primary screen, E. coli filamentation inducers, strain DRC39, OD650, 24 h (AID 1178).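 Further: growth measured as culture turbidity by optical density at 650 nm; test concentration not given here.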 The following applies: higher = more signal, called active from +8 up or from −8 down.
Experiment [8] is described as follows: E. coli acrAB mutant growth effects, primary screen, E. coli filamentation inducers, strain DRC39, OD650, 48 h (AID 1179).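 Further: screen aims at cell division blockers that make cells filament.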 The following applies: E. coli DRC39 delta-acrAB growth, higher = more signal, called active from +8 up or from −8 down.
Experiment [9] can be described thus: RPMI8226 myeloma cell viability, profiling panel, resazurin fluorescence, basal, 24 h, PK04 Diversity Set (AID 1180).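 Further: RPMI8826 multiple myeloma cell line at 5000 cells per well; test concentration not given here.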 Particulars: higher = more signal.
The target of experiment [10] is E3 ubiquitin-protein ligase XIAP (Homo sapiens) (UniProt P98170). The experiment is described as follows: XIAP binders, primary screen, biophysical, small-molecule microarray, fluorescence 635 nm (AID 1181).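 Further: score merges 667 nm emission and signal to noise over triplicate slides.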 Particulars: small-molecule microarray binding, higher = more signal.

Structures are written as SMILES. The source made the active and inactive calls. Unless noted, how the calls were made is not given here.

Sequence of Dihydroorotate dehydrogenase (quinone), mitochondrial (Plasmodium falciparum (isolate 3D7)) (Q08210 whole entry, looked up): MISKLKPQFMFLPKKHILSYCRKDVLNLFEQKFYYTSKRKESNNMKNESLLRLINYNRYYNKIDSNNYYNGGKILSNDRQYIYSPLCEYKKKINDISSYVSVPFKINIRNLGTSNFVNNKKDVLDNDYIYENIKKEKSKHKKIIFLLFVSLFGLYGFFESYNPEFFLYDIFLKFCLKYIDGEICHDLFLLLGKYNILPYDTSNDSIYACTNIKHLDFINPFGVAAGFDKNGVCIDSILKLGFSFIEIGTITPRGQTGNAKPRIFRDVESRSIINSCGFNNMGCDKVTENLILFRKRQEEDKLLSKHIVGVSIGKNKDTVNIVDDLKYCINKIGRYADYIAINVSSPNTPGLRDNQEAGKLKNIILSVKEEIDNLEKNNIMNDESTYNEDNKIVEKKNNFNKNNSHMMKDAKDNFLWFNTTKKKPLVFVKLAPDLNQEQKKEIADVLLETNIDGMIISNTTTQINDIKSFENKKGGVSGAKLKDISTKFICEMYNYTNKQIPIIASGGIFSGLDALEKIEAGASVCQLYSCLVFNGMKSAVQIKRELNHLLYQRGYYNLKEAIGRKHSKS
Sequence of E3 ubiquitin-protein ligase XIAP (Homo sapiens) (P98170 whole entry, looked up): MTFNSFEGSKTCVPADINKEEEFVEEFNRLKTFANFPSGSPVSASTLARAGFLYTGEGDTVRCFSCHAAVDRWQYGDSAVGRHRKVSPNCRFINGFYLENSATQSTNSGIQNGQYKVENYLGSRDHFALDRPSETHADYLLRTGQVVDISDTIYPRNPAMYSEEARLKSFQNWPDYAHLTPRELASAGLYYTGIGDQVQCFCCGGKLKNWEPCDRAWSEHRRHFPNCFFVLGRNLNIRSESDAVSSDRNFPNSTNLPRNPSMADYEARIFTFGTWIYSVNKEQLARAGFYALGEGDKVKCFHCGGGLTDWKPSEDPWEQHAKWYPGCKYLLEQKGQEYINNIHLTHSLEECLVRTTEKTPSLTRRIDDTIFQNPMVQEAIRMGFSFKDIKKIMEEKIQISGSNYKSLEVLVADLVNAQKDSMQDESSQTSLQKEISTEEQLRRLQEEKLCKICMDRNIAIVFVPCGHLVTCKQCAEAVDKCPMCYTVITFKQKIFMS

For `COc1ccc([Si](C)(C)[C@@H]2[C@@H](CC(=O)N(CCO)Cc3ccccc3)O[C@]3(C(=O)N(Cc4cccc(N5CCOC5=O)c4)c4ccccc43)[C@H]2C)cc1`, the z-score in [1] was -1.89; in experiment [2], 0.0608 (inactive); in [3], -3.23 (inactive); in experiment [5], 1.76 (inactive); in experiment [6] it was 2.67 (inactive); in experiment [7], 0.577 (inactive). In addition, the figures for the z-score in experiment [8] and in experiment [9] were -0.463 (inactive) and -2.42, respectively. Further, the composite z-score in experiment [4] is 0.0205 (inactive); in experiment [10], -0.02.
On to `CCOC(=O)C1CCCCN1` (stereo not given), for which the z-score in experiment [1] was -0.241; in experiment [2] it was 0.466 (inactive); in [3], 0.122 (inactive); in experiment [5], 0.0619 (inactive); in experiment [6], 0.0958 (inactive); in [7], -0.33 (inactive). Besides, the z-score in experiment [8] is -0.0724 (inactive); in experiment [9], -0.809. The composite z-score in experiment [4] is -0.254 (inactive); in experiment [10], -0.222.
With `[N-]=[N+]=NCc1ccccc1C[C@@]1(C(=O)N2CCCCC2)N=C(c2ccc(OCCCO)cc2)O[C@@H]1c1ccccc1`, the z-score was -0.876 in [1]; -0.59 (inactive) in experiment [2]; -5.49 (inactive) in experiment [3]; 0.137 (inactive) in [5]; 1.95 (inactive) in [6]; 0.297 (inactive) in experiment [7]. Also, the figures for the z-score in experiment [8] and in experiment [9] were 0.696 (inactive) and -4.9, respectively. For the same molecule, the composite z-score in experiment [4] was 1.53 (inactive); in experiment [10], -0.279.
On to `CN(C)c1ccc(C(O)C2C=CC3C(=O)N(c4ccccc4)C(=O)C3N2Nc2ccc([N+](=O)[O-])cc2)cc1` (stereo not given), for which the z-score in [1] is -0.529; in experiment [2], -0.491 (inactive); in [3] it was -0.96 (inactive); in [5], 0.617 (inactive); in [6], 0.706 (inactive); in [7], -0.876 (inactive). Moreover, the z-score in [8] was -0.914 (inactive); in experiment [9] it was -1.41. The composite z-score in [4] is 0.835 (inactive); in experiment [10] it was -0.359.
As to `COc1ccc([Si](C)(C)[C@H]2[C@H](CCO)O[C@@]3(C(=O)N(Cc4cccc(N5C(=O)COc6ccccc65)c4)c4ccccc43)[C@@H]2C)cc1`, the z-score is -2.46 in experiment [1]; 0.422 (inactive) in [2]; -3.44 (inactive) in experiment [3]; 2.44 (inactive) in experiment [5]; 4.14 (inactive) in experiment [6]; 2.23 (inactive) in experiment [7]. For the same molecule, the z-score in experiment [8] is 1.92 (inactive); in [9], -4.91. Besides, the values for the composite z-score in [4] and in experiment [10] were 0.858 (inactive) and -0.132, respectively.
With `CC(C)N1C(=O)c2ccccc2[C@@H](C(=O)NC2CC2)[C@@H]1c1ccc(CO)cc1`, the z-score in [1] was -0.146; in experiment [2], 0.164 (inactive); in [3], 0.224 (inactive); in [5], 0.277 (inactive); in experiment [6] it was -0.716 (inactive); in experiment [7] it was 0.0426 (inactive). Besides, the z-score was -0.452 (inactive) in [8] and 0.417 in experiment [9]. Further, the composite z-score in [4] was -0.54 (inactive); in [10], 0.163.
Take `C=CCC(OC(C)=O)[C@@H]1[C@@H](N(Cc2cccc3ccccc23)C(=O)Cc2ccc(F)cc2)c2cc(OCCCO)ccc2N1C(=O)c1ccc2ccccc2n1` (stereo not given in full): the z-score was -0.157 in experiment [1]; 0.0526 (inactive) in [2]; 0.263 (inactive) in experiment [3]; 0.501 (inactive) in experiment [5]; -0.142 (inactive) in [6]; -0.406 (inactive) in [7]. In addition, the results for the z-score in experiment [8] and in [9] were 0.0816 (inactive) and 0.493, respectively. Moreover, the composite z-score in [4] was 0.451 (inactive); in [10], 0.357.
As for `C=CCC(OC(C)=O)[C@@H]1[C@@H](N(Cc2cc3ccccc3o2)C(=O)c2ccc(-c3ccccc3)cc2)c2cc(OCCCO)ccc2N1C(=O)c1ccc2ccccc2c1` (stereo not given in full), the z-score in [1] was -0.98; in [2] it was 1.9 (inactive); in experiment [3], 0.198 (inactive); in experiment [5] it was 0.857 (inactive); in experiment [6] it was 0.454 (inactive); in experiment [7], -0.413 (inactive). The results for the z-score in [8] and in [9] were -0.787 (inactive) and -0.158, respectively. Also, the composite z-score in experiment [4] was 0.396 (inactive); in experiment [10] it was -0.135.
Turning to `CN(C)CCCCNC(=O)[C@@H]1C[C@@H]2C(=O)N[C@@H](Cc3ccccc3)C(=O)N2[C@@H]1c1cccc(OCCO)c1`, the z-score in experiment [1] is 0.225; in [2], -0.957 (inactive); in [3] it was 0.977 (inactive); in experiment [5], 0.215 (inactive); in [6], -3.29 (inactive); in experiment [7], 2.51 (inactive). The z-score was 2.13 (inactive) in experiment [8] and 0.588 in [9]. The composite z-score in experiment [4] is -2.56 (inactive); in experiment [10], 0.109.
Turning to `C[C@@H]1NC(=O)[C@@]23C(=O)N[C@@H](Cc4ccccc4)C2[C@H](C)[C@@]2(C)O[C@H]2C3/C=C/C/C=C\CNC(=O)[C@@H]2CCCN2C1=O` (stereo not given in full), the z-score was -0.289 in [1]; -0.963 (inactive) in experiment [2]; -0.737 (inactive) in experiment [3]; 1.28 (inactive) in experiment [5]; -0.142 (inactive) in [6]; -0.4 (inactive) in [7]. Further, the figures for the z-score in experiment [8] and in experiment [9] were -0.188 (inactive) and -0.0461, respectively. The composite z-score in experiment [4] is -0.972 (inactive); in experiment [10], -0.102.
In the case of `O=C1N(Cc2ccccc2)Cc2ccccc2[C@@H]2OC(c3ccc(OCCCO)cc3)=N[C@]12CCS(=O)(=O)c1ccccc1`, the z-score in experiment [1] is -0.121; in experiment [2], 0.691 (inactive); in [3], -0.772 (inactive); in experiment [5] it was 1.91 (inactive); in experiment [6] it was 2.33 (inactive); in [7], 0.153 (inactive). In addition, the z-score in [8] is -0.286 (inactive); in experiment [9] it was -0.849. Besides, the composite z-score is 0.094 (inactive) in [4] and -0.144 in [10].
As to `COc1cc(CO)cc(I)c1O[C@H]1C=C(C(=O)NCCO)C[C@@H](NCc2ccc(F)cc2)[C@@H]1O`, the z-score is -0.205 in [1]; -3.76 (inactive) in experiment [2]; -1.29 (inactive) in experiment [3]; 0.507 (inactive) in experiment [5]; 0.0419 (inactive) in experiment [6]; 0.988 (inactive) in [7]. In addition, the z-score is 0.878 (inactive) in experiment [8] and -0.512 in experiment [9]. Further, the composite z-score in [4] was 0.969 (inactive); in experiment [10], -0.101.
With `C=C(C)C1CCC(C(O)C2C=CC3C(=O)N(C)C(=O)C3N2N2CCCCC2)CC1` (stereo not given), the z-score was -0.689 in experiment [1]; 0.08 (inactive) in experiment [2]; -1.19 (inactive) in experiment [3]; 0.751 (inactive) in experiment [5]; 1.82 (inactive) in experiment [6]; -0.742 (inactive) in [7]. Also, the z-score is -0.654 (inactive) in experiment [8] and -0.954 in experiment [9]. For the same molecule, the composite z-score in experiment [4] is 0.112 (inactive); in [10], 0.62.
Consider `CCOC(=O)C[C@H]1[C@H](OC(=O)c2cc3ccccc3oc2=O)[C@@H](NC(=O)c2ccc(-c3ccccc3)cc2)c2cc(OCCCO)ccc2N1C(=O)c1ccccc1`, for which the z-score in experiment [1] is -0.638; in [2], -1.79 (inactive); in experiment [3], -0.005 (inactive); in experiment [5], -0.329 (inactive); in experiment [6], -0.272 (inactive); in experiment [7], -0.466 (inactive). Also, the z-score in experiment [8] is -0.878 (inactive); in experiment [9], -0.24. Besides, the results for the composite z-score in experiment [4] and in [10] were -2.74 (inactive) and 0.164, respectively.
For `CCCCCCc1nc(C2CC2)cc2c1[Si](C(C)C)(C(C)C)O[C@H]2c1ccccc1`, the z-score in experiment [1] is -0.868; in [2], 0.391 (inactive); in [3], -0.749 (inactive); in [5], 0.0672 (inactive); in experiment [6], -0.553 (inactive); in [7], -0.476 (inactive). For the same molecule, the z-score is -0.594 (inactive) in [8] and -0.249 in experiment [9]. For the same molecule, the composite z-score in experiment [4] was 0.423 (inactive); in [10] it was -0.0872.
For `CC[C@H]1C2=C3C(CC[C@H]4C(OCc5ccc(F)cc5C(F)(F)F)OC[C@](C)([C@@H]34)N(C(=O)OC(C)(C)C)C2)C(COC)C1COC` (stereo not given in full), the z-score is -0.983 in experiment [1]; 0.9 (inactive) in experiment [2]; -1.31 (inactive) in [3]; -0.126 (inactive) in experiment [5]; 0.628 (inactive) in experiment [6]; -0.543 (inactive) in experiment [7]. The z-score in experiment [8] was 0.0886 (inactive); in [9], -0.932. Besides, the composite z-score in [4] is -0.0058 (inactive); in experiment [10], -0.0838.
With `COc1ccc([Si](C)(C)[C@H]2[C@H](CC(=O)N(CCO)Cc3ccccc3)O[C@@]3(C(=O)N(Cc4cccc(N5CCOC5=O)c4)c4ccccc43)[C@@H]2C)cc1`, the z-score is -2.5 in [1]; 0.181 (inactive) in experiment [2]; -3.55 (inactive) in [3]; 1.28 (inactive) in [5]; 2.36 (inactive) in experiment [6]; -0.566 (inactive) in experiment [7]. Besides, the z-score in [8] was -0.639 (inactive); in experiment [9], -3.7. Moreover, the results for the composite z-score in experiment [4] and in [10] were 0.966 (inactive) and -0.0562, respectively.
For `COCCOC(=O)N1C(=O)[C@@]2(c3cc(C#CC4=CCCCC4)ccc31)[C@H](c1ccc(OCCO)cc1)N1[C@H](c3ccccc3)[C@H](c3ccccc3)OC(=O)[C@H]1[C@@H]2C(=O)NC[C@H](O)c1ccccc1`, the z-score in [1] was 0.334; in [2] it was 2.36 (inactive); in [3] it was -0.363 (inactive); in experiment [5], 3.6 (inactive); in experiment [6], 2.83 (inactive); in experiment [7], -0.441 (inactive). For the same molecule, the z-score in experiment [8] was -0.16 (inactive); in experiment [9], -0.48. Also, the values for the composite z-score in experiment [4] and in experiment [10] were 0.184 (inactive) and -0.12, respectively.

The values above are taken from PubChem BioAssay.
